Measurements: PMC7862700, “An all-to-all approach to the identification of sequence-specific readers for epigenetic DNA modifications on cytosine”

What was measured:
Assay in all cases: DAPPL (digital affinity profiling via proximity ligation, sequencing); 10 mM Tris-HCl pH 7.5, 50 mM NaCl, 1 mM DTT, 4% glycerol, room temperature, 30 min; GST-TFs on glutathione beads, 16-mer random dsDNA library, 0.1% formaldehyde crosslink after washing; high values mean tight binding
Conditions in all cases: protein: recombinant; tags: N-terminal GST; dsDNA, one strand shown
FLI1 = target: T1, FLI1 (Homo sapiens, UniProt Q01543 1-452)
T1 sequence: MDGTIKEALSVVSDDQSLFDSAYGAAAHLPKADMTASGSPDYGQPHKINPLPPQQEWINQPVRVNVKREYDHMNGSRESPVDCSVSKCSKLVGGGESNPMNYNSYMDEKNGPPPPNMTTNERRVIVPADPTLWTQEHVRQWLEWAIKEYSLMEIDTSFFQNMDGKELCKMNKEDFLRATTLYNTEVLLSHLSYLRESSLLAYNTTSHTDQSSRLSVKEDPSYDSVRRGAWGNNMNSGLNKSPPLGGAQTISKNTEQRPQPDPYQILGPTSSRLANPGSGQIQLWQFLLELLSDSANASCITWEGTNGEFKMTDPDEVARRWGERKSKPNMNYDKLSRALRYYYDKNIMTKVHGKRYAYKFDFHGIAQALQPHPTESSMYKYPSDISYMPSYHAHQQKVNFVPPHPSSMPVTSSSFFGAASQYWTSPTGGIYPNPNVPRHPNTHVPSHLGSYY
Outline: (§1)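 Each value of binding signal is a hexamer's read frequency for a factor divided by the same hexamer's frequency in the tag-only sample. Barcoded, bead-captured GST fusions of human transcription factors made in yeast were pooled with that sample and incubated with 200 nmole of a random double-stranded 16-mer DNA library in Tris/NaCl/DTT/glycerol buffer at room temperature for 30 min. Washing, 0.1% formaldehyde crosslinking, proximity ligation, PCR and Illumina NextSeq500 sequencing followed.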

ELK1 = target: T2, ELK1 (Homo sapiens, UniProt P19419 1-428)
T2 sequence: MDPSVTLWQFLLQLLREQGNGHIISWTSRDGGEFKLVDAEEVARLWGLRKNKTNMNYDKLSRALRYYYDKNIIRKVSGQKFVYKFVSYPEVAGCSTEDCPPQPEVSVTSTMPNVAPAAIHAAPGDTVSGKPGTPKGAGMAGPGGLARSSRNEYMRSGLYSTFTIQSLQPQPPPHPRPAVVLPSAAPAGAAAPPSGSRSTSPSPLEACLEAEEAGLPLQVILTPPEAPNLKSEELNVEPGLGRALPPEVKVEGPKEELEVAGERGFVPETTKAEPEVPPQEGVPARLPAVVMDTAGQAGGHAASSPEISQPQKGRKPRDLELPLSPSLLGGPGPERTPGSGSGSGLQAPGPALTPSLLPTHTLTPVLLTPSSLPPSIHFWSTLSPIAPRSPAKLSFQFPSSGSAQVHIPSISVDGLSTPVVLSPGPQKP
Outline: as §1

GABPA = target: T3, GABPA (Homo sapiens, UniProt Q06546 1-454)
T3 sequence: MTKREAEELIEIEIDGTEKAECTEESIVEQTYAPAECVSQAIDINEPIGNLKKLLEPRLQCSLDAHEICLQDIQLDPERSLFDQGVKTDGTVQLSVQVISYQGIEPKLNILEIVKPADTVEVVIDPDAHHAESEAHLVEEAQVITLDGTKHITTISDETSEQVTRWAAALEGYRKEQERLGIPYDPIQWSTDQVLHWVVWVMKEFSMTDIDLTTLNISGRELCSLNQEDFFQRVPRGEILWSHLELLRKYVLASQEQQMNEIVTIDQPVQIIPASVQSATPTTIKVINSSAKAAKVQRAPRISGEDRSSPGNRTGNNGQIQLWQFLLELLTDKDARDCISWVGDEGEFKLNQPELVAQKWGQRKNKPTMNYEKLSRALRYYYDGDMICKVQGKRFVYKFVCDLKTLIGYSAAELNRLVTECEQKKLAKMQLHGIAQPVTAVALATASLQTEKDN
Outline: as §1

ERG = target: T4, ERG (Homo sapiens, UniProt P11308 1-479)
T4 sequence: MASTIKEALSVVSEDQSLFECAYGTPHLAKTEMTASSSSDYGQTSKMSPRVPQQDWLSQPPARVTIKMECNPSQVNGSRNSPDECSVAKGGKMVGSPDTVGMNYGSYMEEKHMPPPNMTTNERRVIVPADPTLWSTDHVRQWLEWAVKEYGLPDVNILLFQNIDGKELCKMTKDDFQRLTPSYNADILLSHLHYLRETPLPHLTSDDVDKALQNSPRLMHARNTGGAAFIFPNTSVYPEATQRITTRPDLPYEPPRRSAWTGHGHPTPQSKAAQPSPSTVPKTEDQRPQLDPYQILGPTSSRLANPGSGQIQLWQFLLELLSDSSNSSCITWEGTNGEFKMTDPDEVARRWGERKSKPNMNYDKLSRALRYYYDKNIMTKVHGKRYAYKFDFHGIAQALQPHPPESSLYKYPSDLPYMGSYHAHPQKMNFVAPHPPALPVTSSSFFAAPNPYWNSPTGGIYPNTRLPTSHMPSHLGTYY
Outline: as §1

ELF1 = ELF1 (Homo sapiens, UniProt P32519 1-619)
Outline: as §1

EHF = target: T5, EHF (Homo sapiens, UniProt Q9NZC4 1-300)
T5 sequence: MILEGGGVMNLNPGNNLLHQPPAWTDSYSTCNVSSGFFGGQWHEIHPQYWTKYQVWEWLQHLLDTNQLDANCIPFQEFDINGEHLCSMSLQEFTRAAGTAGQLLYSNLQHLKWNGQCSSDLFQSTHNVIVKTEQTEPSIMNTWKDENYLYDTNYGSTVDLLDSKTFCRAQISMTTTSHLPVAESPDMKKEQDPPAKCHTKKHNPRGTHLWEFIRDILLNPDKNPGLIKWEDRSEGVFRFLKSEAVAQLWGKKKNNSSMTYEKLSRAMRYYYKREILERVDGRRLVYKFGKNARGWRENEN
Outline: as §1

SPI1 = SPI1 (Homo sapiens, UniProt P17947 1-270)
Outline: as §1

SPIB = SPIB (Homo sapiens, UniProt Q01892 1-262)
Outline: as §1

ELK3 = target: T6, ELK3 (Homo sapiens, UniProt P41970 1-407)
T6 sequence: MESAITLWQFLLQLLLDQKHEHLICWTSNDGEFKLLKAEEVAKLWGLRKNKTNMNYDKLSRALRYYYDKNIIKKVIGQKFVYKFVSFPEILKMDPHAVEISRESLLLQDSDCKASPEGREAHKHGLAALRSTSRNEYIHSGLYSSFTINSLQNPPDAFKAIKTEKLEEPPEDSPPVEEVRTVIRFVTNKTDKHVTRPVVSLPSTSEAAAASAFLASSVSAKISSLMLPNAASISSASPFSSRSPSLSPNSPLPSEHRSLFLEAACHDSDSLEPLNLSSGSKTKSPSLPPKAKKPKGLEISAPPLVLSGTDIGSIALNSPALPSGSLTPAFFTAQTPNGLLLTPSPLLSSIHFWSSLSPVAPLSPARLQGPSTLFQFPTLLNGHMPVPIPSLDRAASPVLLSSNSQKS
Outline: as §1

Sequence of SPIB (Q01892 whole entry): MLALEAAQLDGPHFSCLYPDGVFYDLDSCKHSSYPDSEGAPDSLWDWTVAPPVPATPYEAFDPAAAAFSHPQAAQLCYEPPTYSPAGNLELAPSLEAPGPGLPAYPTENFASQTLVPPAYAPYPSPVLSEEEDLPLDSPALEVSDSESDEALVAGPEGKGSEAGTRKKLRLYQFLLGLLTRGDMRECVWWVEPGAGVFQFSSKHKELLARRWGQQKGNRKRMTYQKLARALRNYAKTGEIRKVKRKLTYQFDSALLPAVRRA
Sequence of ELF1 (P32519 whole entry): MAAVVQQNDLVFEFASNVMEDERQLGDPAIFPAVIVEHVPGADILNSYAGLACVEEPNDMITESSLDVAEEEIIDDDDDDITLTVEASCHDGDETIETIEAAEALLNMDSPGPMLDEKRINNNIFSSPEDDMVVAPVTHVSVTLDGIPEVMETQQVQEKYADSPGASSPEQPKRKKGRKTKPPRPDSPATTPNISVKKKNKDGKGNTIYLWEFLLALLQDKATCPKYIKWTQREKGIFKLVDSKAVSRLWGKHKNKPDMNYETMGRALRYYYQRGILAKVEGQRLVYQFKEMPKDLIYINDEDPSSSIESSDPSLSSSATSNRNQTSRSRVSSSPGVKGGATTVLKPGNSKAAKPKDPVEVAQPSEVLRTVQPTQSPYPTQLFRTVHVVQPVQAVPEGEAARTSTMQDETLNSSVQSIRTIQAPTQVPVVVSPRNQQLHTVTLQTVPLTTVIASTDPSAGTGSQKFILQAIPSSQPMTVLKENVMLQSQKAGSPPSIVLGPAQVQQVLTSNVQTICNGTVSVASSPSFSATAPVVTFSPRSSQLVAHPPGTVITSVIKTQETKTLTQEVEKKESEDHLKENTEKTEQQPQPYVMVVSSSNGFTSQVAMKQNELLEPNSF

## ATCTAC
FLI1
  binding signal: 1.2 fold enrichment (6-mer frequency, TF over GST control)
ELK1
  binding signal: 1.38 fold enrichment (6-mer frequency, TF over GST control)
GABPA
  binding signal: 1.22 fold enrichment (6-mer frequency, TF over GST control)
ERG
  binding signal: 1.2 fold enrichment (6-mer frequency, TF over GST control)
ELF1
  binding signal: 1.34 fold enrichment (6-mer frequency, TF over GST control)
EHF
  binding signal: 1.25 fold enrichment (6-mer frequency, TF over GST control)
SPI1
  binding signal: 1.34 fold enrichment (6-mer frequency, TF over GST control)
SPIB
  binding signal: 1.35 fold enrichment (6-mer frequency, TF over GST control)
ELK3
  binding signal: 1.27 fold enrichment (6-mer frequency, TF over GST control)
